Source: PubChem BioAssay (NCI)
About 83,000 compounds went through this panel and 20% of them were active in at least one assay; those are over-represented in the sample as a whole.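 Step 1: grow cells in 96-well plates. Step 2: add test compound at a single concentration. Step 3: incubate 48 h. Step 4: record percent growth.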 The source made the active and inactive calls. Rule for the calls: active = growth percent below 10; inactive = the rest.

Tests used:
Test in all cases: NCI-60 one-dose screen, 48 h (100 = growth as untreated, 0 = no growth, -100 = all killed)
Conditions in all cases: 10 µM unless noted
HCT-15 colon = tested on: HCT-15 colon
SNB-75 CNS = tested on: SNB-75 CNS
SNB-19 CNS = tested on: SNB-19 CNS
U251 CNS = tested on: U251 CNS
PC-3 prostate = tested on: PC-3 prostate
UACC-62 melanoma = tested on: UACC-62 melanoma
SK-MEL-28 melanoma = tested on: SK-MEL-28 melanoma
SK-MEL-2 melanoma = tested on: SK-MEL-2 melanoma
EKVX NSCLC = tested on: EKVX NSCLC
SN12C renal = tested on: SN12C renal
UO-31 renal = tested on: UO-31 renal
TK-10 renal = tested on: TK-10 renal
ACHN renal = tested on: ACHN renal
CAKI-1 renal = tested on: CAKI-1 renal
A498 renal = tested on: A498 renal
CCRF-CEM leukemia = tested on: CCRF-CEM leukemia
MOLT-4 leukemia = tested on: MOLT-4 leukemia
SK-MEL-5 melanoma = tested on: SK-MEL-5 melanoma
LOX IMVI melanoma = tested on: LOX IMVI melanoma

Measured: growth

Cc1ccc(/C=C(\C#N)c2cc3ccccc3n2C)cc1
inactive: HCT-15 colon 10.3% | SNB-75 CNS 19.4% | SNB-19 CNS 29.3% | U251 CNS 30.9% | PC-3 prostate 36.1% | UACC-62 melanoma 20% | SK-MEL-28 melanoma 65.4% | SK-MEL-2 melanoma 75.7% | EKVX NSCLC 48.4% | SN12C renal 39.5% | UO-31 renal 56.8% | TK-10 renal 99.3% | ACHN renal 42.9% | CAKI-1 renal 34.4% | A498 renal 10.4% | CCRF-CEM leukemia 13.9% | MOLT-4 leukemia 21.6%

COC(=O)[C@]12CC[C@@H](C)[C@H](C)[C@@H]1C1=CC(=O)[C@@H]3[C@@]4(C)C[C@@H](OC(C)=O)[C@H](OC(C)=O)[C@@](C)(COC(C)=O)[C@@H]4C(=O)C[C@@]3(C)[C@]1(C)CC2
inactive: HCT-15 colon 38.5% | SNB-75 CNS 55.6% | SNB-19 CNS 57% | U251 CNS 40.7% | SK-MEL-5 melanoma 20% | LOX IMVI melanoma 50.8% | SK-MEL-2 melanoma 75.6% | EKVX NSCLC 57.8% | SN12C renal 57.1% | UO-31 renal 42.5% | TK-10 renal 74% | ACHN renal 31.8% | CAKI-1 renal 30.5% | A498 renal 53% | CCRF-CEM leukemia 17%
active: PC-3 prostate 2.41% | MOLT-4 leukemia 4.9%

O=C(/C=C/c1cccc2ccccc12)Nc1ncc(Cc2ccccc2)s1
active: SNB-75 CNS -17.2% | SNB-19 CNS 9.85% | U251 CNS 1.44% | A498 renal -10.8%
inactive: HCT-15 colon 12.2% | PC-3 prostate 30.3% | SK-MEL-5 melanoma 10.6% | UACC-62 melanoma 15.9% | SK-MEL-28 melanoma 44.1% | SK-MEL-2 melanoma 43.4% | EKVX NSCLC 20.3% | SN12C renal 32.1% | UO-31 renal 32.2% | TK-10 renal 31.7% | ACHN renal 20.8% | CAKI-1 renal 22.5% | CCRF-CEM leukemia 10.4% | MOLT-4 leukemia 18%

COc1cc(-c2cc(-c3nc4ccccc4[nH]3)[nH]n2)cc(OC)c1OC
active: PC-3 prostate 5.47% | SK-MEL-5 melanoma -44.4%
inactive: HCT-15 colon 48.8% | SNB-75 CNS 51.9% | SNB-19 CNS 86.9% | U251 CNS 55.8% | UACC-62 melanoma 34.5% | SK-MEL-28 melanoma 61.8% | SK-MEL-2 melanoma 47.4% | SN12C renal 65.8% | UO-31 renal 39.8% | TK-10 renal 70.3% | ACHN renal 39.3% | CAKI-1 renal 38.8% | A498 renal 17.2%

COc1ccc2c(c1)C(Br)=C(CCO)C2c1ccccc1 (configuration not stated)
inactive: HCT-15 colon 87.6% | SNB-75 CNS 57% | SNB-19 CNS 57.7% | U251 CNS 55.8% | PC-3 prostate 54.5% | SK-MEL-5 melanoma 96.5% | UACC-62 melanoma 60% | SK-MEL-28 melanoma 69.5% | SK-MEL-2 melanoma 85% | EKVX NSCLC 75.8% | SN12C renal 99.2% | UO-31 renal 62.4% | TK-10 renal 67% | CAKI-1 renal 37% | A498 renal 35.6% | CCRF-CEM leukemia 95.2% | MOLT-4 leukemia 114%
active: ACHN renal 4.96%

Cc1ccc2[nH]cc(-c3nc(-c4cn(C)c5ncccc45)cs3)c2c1
inactive: HCT-15 colon 83% | SNB-75 CNS 85% | SNB-19 CNS 109% | U251 CNS 94.8% | PC-3 prostate 57% | SK-MEL-5 melanoma 76.9% | UACC-62 melanoma 79.3% | SK-MEL-28 melanoma 90.6% | SK-MEL-2 melanoma 89.4% | EKVX NSCLC 59.5% | SN12C renal 87.8% | TK-10 renal 95% | ACHN renal 79.6% | CAKI-1 renal 77.9% | A498 renal 72.2% | CCRF-CEM leukemia 58.5% | MOLT-4 leukemia 53.3%

CN(C)CCCCC(C(=O)CBr)(c1ccccc1)c1ccccc1
inactive: SNB-75 CNS 46% | SNB-19 CNS 82.6% | U251 CNS 41.5% | PC-3 prostate 51.6% | SK-MEL-5 melanoma 35% | SK-MEL-28 melanoma 23.6% | SK-MEL-2 melanoma 53.8% | EKVX NSCLC 48.8% | SN12C renal 20.8% | A498 renal 40.2%
active: HCT-15 colon -33.9% | LOX IMVI melanoma -39% | UO-31 renal -56.1% | TK-10 renal -47.6% | ACHN renal -65.4% | CAKI-1 renal -23.5% | CCRF-CEM leukemia 5.74% | MOLT-4 leukemia 0.308%

Clc1cc(Cl)cc(Nc2ccc3c(OCCCN4CCOCC4)cccc3n2)c1
inactive: SNB-75 CNS 54.9% | SNB-19 CNS 31.7% | U251 CNS 29.1% | PC-3 prostate 42% | UACC-62 melanoma 14.7% | SK-MEL-28 melanoma 65.6% | SK-MEL-2 melanoma 87.8% | EKVX NSCLC 62.2% | SN12C renal 76.1% | UO-31 renal 28.6% | TK-10 renal 80.5% | ACHN renal 49.9% | CAKI-1 renal 56.6% | A498 renal 59.8% | CCRF-CEM leukemia 29.5% | MOLT-4 leukemia 22.5%
active: HCT-15 colon -46.4% | LOX IMVI melanoma -85.4%

CN(C)c1cccc2[nH]c(-c3[nH]ncc3Nc3ccnc(N)n3)nc12
active: HCT-15 colon -17.1% | SNB-75 CNS -68.7% | SNB-19 CNS -3.76% | U251 CNS -50.1% | PC-3 prostate 5.95% | SK-MEL-5 melanoma -98.9% | UACC-62 melanoma -85.1% | SK-MEL-28 melanoma -57.3% | SK-MEL-2 melanoma -60.4% | EKVX NSCLC -17% | SN12C renal -7.45% | UO-31 renal -9.8% | TK-10 renal -30.1% | ACHN renal -1.92% | CAKI-1 renal -45.9% | A498 renal -79.4% | CCRF-CEM leukemia 1.73%

Brc1ccc2c(c1)c(-c1nc(-c3c[nH]c4ncccc34)cs1)cn2CCCN1CCCCC1
active: HCT-15 colon -80% | SNB-19 CNS -68.3% | U251 CNS -84.2% | PC-3 prostate 2.12% | SK-MEL-5 melanoma -59.5% | LOX IMVI melanoma -93.5% | SK-MEL-28 melanoma -84.8% | UO-31 renal -52% | ACHN renal -23.7% | CCRF-CEM leukemia -35.5% | MOLT-4 leukemia -44.6%
inactive: SNB-75 CNS 67.6% | SK-MEL-2 melanoma 36.8% | EKVX NSCLC 50.1% | SN12C renal 25.3% | TK-10 renal 76.2% | A498 renal 77%
